Assay results: PubChem BioAssay AID620 (Sanford-Burnham Center for Chemical Genomics, 2007)
The campaign covered roughly 87,000 compounds. About 360 (0.41%) were called active. This is one part of a sample in which actives are shown more often than they occur. Values without a mark were called inactive. Cut-off read from the data, not from the text of the source: active = cytotoxicity above about 50%; inactive = the rest.

Experiment: cytotoxicity in HT1080 fibrosarcoma cells, cell-based, fluorescence readout (AID 620);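 note: cells exposed to compound overnight then 4 h with Alamar Blue; 0% = vehicle DMSO and 100% = killing control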
Details: HT1080 viability, at 10 µM, hits give high values

First: Cc1ccc2c(c1)[C@H]1OCC[C@H]1[C@@H](c1ccncc1)N2
Second: N#CC1=C(N)Oc2cc(O)ccc2C1c1ccncc1 (stereo not given)
The cytotoxicity of the first is higher: -2.2% for the first, -6.2% for the second.

Compared with `CC1CCCCN1CCn1c(=S)[nH]c2ncccc2c1=O` (stereo not given), `CC1CCCCC1NC(=O)CCn1c(=O)oc2ccccc21` (stereo not given) is lower in cytotoxicity: 33.2% for the first, -4% for the second.

Going from `Cn1c(SCC(=O)NC2CCCC2)nnc1-c1ccc(S(=O)(=O)N2CCOCC2)cc1` to `O=C(CCCN1C(=O)c2ccccc2C1=O)Nc1ccc(S(=O)(=O)N2CCOCC2)cc1`, the cytotoxicity rises from 4.3% to 14.1%.

Going from `O=C1CCC(=O)N1c1ccccc1-c1ccccc1` to `O=S(=O)(c1cccc(-c2csc(-c3ccccc3)n2)c1)N1CCOCC1`, the cytotoxicity rises from -0.5% to 2%.

First: CCCC(=O)Nc1ccc(NC(=O)CCc2ccccc2)cn1
Second: O=C(CSCc1ccccc1)Nc1ccc(Cl)cn1
The cytotoxicity of the first is lower: 8.6% for the first, 20.2% for the second.

First: Cc1ccc(NC2=NC3(CCCCC3)N=C(N)N2)c(C)c1
Second: O=C(NCc1cccs1)c1noc2c1CCCCC2
The cytotoxicity of the first is higher: 33% for the first, -0.7% for the second.

Compared with `COC(=O)C1=C(C)Nc2nnnn2C1c1cccnc1` (stereo not given), `CC1=CC(C)(C)Nc2ccc(OC(=O)c3cccnc3)cc21` is higher in cytotoxicity: 10% for the first, 14.7% for the second.

Compared with `CC1/C(=N/O)CC(c2ccccc2)N(C)C1c1ccccc1` (stereo not given), `CO/N=C\C(=N\Nc1ccc(OC)cc1)C(=O)c1ccccc1` is lower in cytotoxicity: -0.2% for the first, -0.7% for the second.

Going from `CC1Cc2ccccc2N1S(=O)(=O)c1ccc2c(c1)n(C)c(=O)c(=O)n2C` (stereo not given) to `COc1ccc(OC)c(S(=O)(=O)N2c3ccccc3CC2C)c1` (stereo not given), the cytotoxicity rises from -1.8% to 10.1%.

First: O=C(NCc1ccccn1)[C@@H]1C[C@H]1[C@@H](NP(=O)(c1ccccc1)c1ccccc1)c1ccccc1
Second: O=C1NC(c2ccccc2)=C(c2nc3ccccc3s2)C(c2ccc(F)cc2)N1 (stereo not given)
The cytotoxicity of the first is lower: -17.9% for the first, -3.1% for the second.

Compared with `CCOc1ccc(NC(=O)CSc2nnc(-c3ccco3)n2C)cc1`, `CCOc1ccc(NC(=O)Cn2nnc(C(=O)NCc3ccco3)c2N)cc1` is higher in cytotoxicity: -3.7% for the first, 11.4% for the second.

First: CN(C(=O)c1cc2n(n1)C(C(F)(F)F)CC(c1ccco1)N2)c1ccc(OC(F)(F)F)cc1 (stereo not given)
Second: O=C(NC1CCCCCC1)c1cc2n(n1)C(C(F)(F)F)CC(c1ccco1)N2 (stereo not given)
The cytotoxicity of the first is higher: -1.6% for the first, -4.1% for the second.

First: NC(=O)Nc1ccc(Oc2c(F)c(F)c(F)c(F)c2F)cc1
Second: COc1ccc(N/N=C(/Oc2ccc([N+](=O)[O-])cc2)C(C)=O)cc1
The cytotoxicity of the first is higher: 6% for the first, 5.4% for the second.

First: OC(CCCCN1CCCCC1)c1ccccc1 (stereo not given)
Second: OC(CCN1CCCC1)(c1ccccc1)C1CCCCC1 (stereo not given)
The cytotoxicity of the first is lower: -4.7% for the first, -2.5% for the second.

Going from `O=c1c2ccccc2nnn1CSc1nc2ccccc2c(=O)n1Cc1ccco1` to `CCOc1ccccc1NC(=O)CSc1nnnn1-c1ccccc1`, the cytotoxicity rises from -4.3% to 7.2%.

First: O=C(Nc1nccs1)c1ccc(S(=O)(=O)NCC2CCCCC2)cc1
Second: O=C(NC1CCCCCC1)C1CCN(C(=O)Cc2ccccc2)CC1
The cytotoxicity of the first is lower: -11.1% for the first, 3.1% for the second.

First: COc1ccc(NC(=O)Cn2nnc(C(=O)NCc3ccco3)c2N)c(OC)c1
Second: COc1ccc(NC(=O)CC(=O)Nc2ccc(OC)cc2OC)c(OC)c1
The cytotoxicity of the first is higher: -0.4% for the first, -3.5% for the second.

Going from `CCOc1ccccc1NC(=O)C(CC(C)C)NC(=O)C1CCC(C)CC1` (stereo not given) to `CCOc1ccc(Br)cc1S(=O)(=O)Nc1ccccc1N1CCOCC1`, the cytotoxicity falls from 4.7% to 4.5%.

Compared with `CN(C)CC(=O)c1c[nH]c2ccccc12`, `CCN(CC)CC(=O)c1c[nH]c2ccccc12` is higher in cytotoxicity: -5.2% for the first, 3.6% for the second.

Compared with `O=C(O)CCC(=O)c1c[nH]c2ccccc12`, `COc1ccc(CC(=O)c2ccccc2C(=O)O)cc1` is higher in cytotoxicity: -4.6% for the first, -0.2% for the second.

Going from `CC(=O)N(c1ccc(Cl)cc1)c1c[nH]c2ccccc12` to `Nc1ccc(-c2nc3ccccc3[nH]2)cc1`, the cytotoxicity falls from 3.1% to -3.5%.

Compared with `CC(C)OC(=O)c1cccnc1SCc1cc(=O)n2ccccc2n1`, `CC(C)Cn1c(N)c(S(=O)(=O)c2cccs2)c2nc3ccccc3nc21` is higher in cytotoxicity: -0.4% for the first, 30.5% for the second.

First: COc1cc(C)nc(N2CCCC(C(=O)NC3CCC(C)CC3)C2)n1 (stereo not given)
Second: Cc1noc(C)c1S(=O)(=O)N1CCCC(C(=O)NCc2ccccn2)C1 (stereo not given)
The cytotoxicity of the first is lower: -9.4% for the first, 3.9% for the second.

Compared with `Cc1c(C(=O)NC2CCCCC2)oc2c1C(=O)CC(C)(C)C2`, `CC1=CC(C)(C)Nc2ccc(OC(=O)CN3C(=O)C4CCCCC4C3=O)cc21` (stereo not given) is higher in cytotoxicity: -3.7% for the first, -1% for the second.

Going from `CCOc1ccc2nc(SCC)[nH]c2c1` to `COc1ccc2nc(-c3ccccc3)[nH]c2c1`, the cytotoxicity rises from 15.4% to 28.2%.

Going from `COc1ccc(OCc2nc3ccccc3[nH]2)cc1` to `COc1ccc(C(=O)Oc2ccc(/C=N/O)cc2)cc1`, the cytotoxicity falls from 5.1% to 2.6%.

Compared with `CC(=O)N1[C@H](Cc2ccccc2)C=C[C@]1(C)C(=O)NCc1ccc(C)o1`, `CC(=O)N1[C@H](Cc2ccccc2)C=C[C@]1(C)C(=O)O` is higher in cytotoxicity: -2.9% for the first, 6.6% for the second.

Going from `Cc1ccsc1C1NC(=O)c2c(sc3c2CCN(C)C3)N1` (stereo not given) to `CCSC1=C(C#N)C(c2ccc(C)s2)CC(=O)N1` (stereo not given), the cytotoxicity falls from 9.6% to 0.8%.

Going from `COCCn1c(N)c(S(=O)(=O)c2cccs2)c2nc3ccccc3nc21` to `Cc1cccc(OCCn2c(NC(=O)c3ccco3)nc3ccccc32)c1`, the cytotoxicity falls from 11% to 5.5%.

Going from `Cc1cc(N2CCN(C(=O)c3ccco3)CC2)n2ncc(-c3ccccc3)c2n1` to `Cc1ccccc1-n1c(SCC(=O)N2CCN(c3ccccc3)CC2)nnc1-c1ccncc1`, the cytotoxicity falls from 5.6% to -3.7%.

Going from `CCCCCCSC1=C(C#N)C(c2ccc(C)o2)CC(=O)N1` (stereo not given) to `CCOC(=O)CSC1=C(C#N)C(c2ccccc2OC)CC(=O)N1` (stereo not given), the cytotoxicity falls from 29.7% to -1%.

First: CCOC(=O)CSC1=C(C#N)C(c2ccc(Cl)cc2)CC(=O)N1 (stereo not given)
Second: N#CC1=C(N)Oc2cc(N)ccc2C1c1ccc(F)cc1 (stereo not given)
The cytotoxicity of the first is higher: 2.7% for the first, -0.8% for the second.

First: COc1cc(C(=O)Nc2nnc(CC(=O)N3CCOCC3)s2)cc(OC)c1OC
Second: CCOc1cc(N2CCOCC2)c(OCC)cc1NC(=O)CCS(=O)(=O)c1ccc(Cl)cc1
The cytotoxicity of the first is lower: -1% for the first, 6.9% for the second.

First: COC(=O)CN(Cc1ccco1)S(=O)(=O)c1ccccc1
Second: Cc1ccnc(NS(=O)(=O)c2ccc(Oc3ccccc3)cc2)c1
The cytotoxicity of the first is lower: 1.2% for the first, 7.3% for the second.

Going from `CC1=CCC(Cc2nc3ccccc3o2)C1(C)C` (stereo not given) to `N#CC1=C(N)Oc2cc3ccccc3cc2C1c1cccnc1` (stereo not given), the cytotoxicity rises from 0.6% to 47.6%.

Going from `COc1ccc2nc(-n3c(C)ccc3C)sc2c1` to `CCC(=O)Nc1ccc(OC)cc1OC`, the cytotoxicity falls from -1.1% to -3.2%.

Going from `O=C(N1CCN(CCO)CC1)N1c2ccccc2C=Cc2ccccc21` to `O=C(CSc1nnc(COc2ccc(Cl)cc2)o1)N1CCN(c2ccccc2)CC1`, the cytotoxicity falls from 3.2% to 1.3%.

Going from `COc1cc(C2C(C#N)=C(N)Oc3cc(O)ccc32)cc2c1OCO2` (stereo not given) to `COc1cc(C2C(C#N)=C(N)Oc3cc(C)oc(=O)c32)cc2c1OCO2` (stereo not given), the cytotoxicity rises from -6.6% to -1.5%.

Compared with `N#CC1=C(N)Oc2c(ccc3cccnc23)C1c1cccnc1` (stereo not given), `N#CC1=C(N)Oc2cc(O)ccc2C1c1ccccc1` (stereo not given) is lower in cytotoxicity: 39.8% for the first, -0.8% for the second.

Compared with `COc1ccc(C2C(C#N)=C(N)Oc3cc(O)ccc32)cc1OC` (stereo not given), `CO/N=C/C(=N\Nc1ccc(OC)cc1)C(=O)c1ccc(OC)cc1` is higher in cytotoxicity: -13.3% for the first, 11.7% for the second.

Compared with `CCC(c1nnnn1C1CCCC1)N1CCN(c2ccccc2F)CC1` (stereo not given), `O=C(CSc1nnc(COc2ccc(F)cc2)o1)N1c2ccccc2CCc2ccccc21` is higher in cytotoxicity: -20.4% for the first, -8% for the second.

Compared with `COc1cc(NC(=O)CN2C(=O)NC(C)(CC(C)C)C2=O)cc(OC)c1` (stereo not given), `CCCCN(CCCC)S(=O)(=O)c1ccc(OC)c2ncccc12` is higher in cytotoxicity: -7.9% for the first, 32.7% for the second.

In the case of `CCCCCc1nnc(NC(=O)CS(=O)(=O)Cc2ccccc2)s1`, the cytotoxicity is reported as -1.5%.

With `O=C(CCc1ccccc1)Nc1ccc(Cl)cn1` the cytotoxicity was 52.1% (active).
In the case of `CCOc1ccc(S(=O)(=O)N2c3ccccc3CC2C)cc1` (stereo not given), the cytotoxicity is reported as 74.1% (active).
For `CN(C(=O)c1cc2n(n1)C(C(F)(F)F)CC(c1ccco1)N2)c1ccccc1` (stereo not given), the cytotoxicity was 56.4% (active).
For `CC(C)(C)c1ccc(C(O)CCCN2CCC(C(O)(c3ccccc3)c3ccccc3)CC2)cc1` (stereo not given), the cytotoxicity was 93.4% (active).
In the case of `CCOc1ccccc1NC(=O)Cn1nnc(C(=O)NCc2ccco2)c1N`, the cytotoxicity is reported as 56.8% (active).
For `O=C(CCl)N(c1ccccc1)c1c[nH]c2ccccc12`, the cytotoxicity was 71% (active).
With `O=C(CCl)N(c1ccc(Cl)cc1)c1c[nH]c2ccccc12` the cytotoxicity was 100% (active).
With `CCOc1ccc2nc(-c3ccccc3)[nH]c2c1` the cytotoxicity was 66.7% (active).
For `CC(C)CCn1c(N)c(S(=O)(=O)c2cccs2)c2nc3ccccc3nc21`, the cytotoxicity was 57% (active).
For `CCOC(=O)CSC1=C(C#N)C(c2ccc(C)s2)CC(=O)N1` (stereo not given), the cytotoxicity was 58% (active).
In the case of `CCOC(=O)CSC1=C(C#N)C(c2ccc(C)o2)CC(=O)N1` (stereo not given), the cytotoxicity is reported as 59.5% (active).
In the case of `CCOc1cc(N2CCOCC2)c(OCC)cc1NS(=O)(=O)c1ccc(Cl)s1`, the cytotoxicity is reported as 51.9% (active).
With `COc1cc(C2C(C#N)=C(N)Oc3cc(N(C)C)ccc32)cc2c1OCO2` (stereo not given) the cytotoxicity was 63.3% (active).
For `CN(C)c1ccc2c(c1)OC(N)=C(C#N)C2c1cccc(F)c1` (stereo not given), the cytotoxicity was 56% (active).
In the case of `CCN(CC)c1ccc2c(c1)OC(N)=C(C#N)C2c1cccnc1` (stereo not given), the cytotoxicity is reported as 67.5% (active).
For `COc1cc(C2C(C#N)=C(N)Oc3cc(O)ccc32)cc(OC)c1OC` (stereo not given), the cytotoxicity was 64.7% (active).
For `O=C(CSc1nnc(COc2ccc(Cl)cc2)o1)N1c2ccccc2CCc2ccccc21`, the cytotoxicity was 62.4% (active).
In the case of `CC1=CC(C)(C)Nc2ccc(OC(=O)c3ccco3)cc21`, the cytotoxicity is reported as 59.2% (active).
For `COc1ccc(N/N=C(\C=N\O)C(=O)c2ccc(OC)cc2)cc1`, the cytotoxicity was 59% (active).
With `CO/N=C/C(=N\Nc1ccc(C)cc1)C(=O)c1ccc(OC)cc1` the cytotoxicity was 53.7% (active).
